In PubChem BioAssay (EPA / NIEHS) one finds outcome and AC50 data, which are given here for 4 compounds.

Where “and” joins values, the source holds several entries; their conditions need not be identical. Equal values may be shown once. The source holds several records for some structures; these can differ, active in one and inactive in another. Calls of active or inactive are those of the source. Rule for the calls: active = hit-call score of the fitted dose curve at least 0.9, where 1 is the maximum; inactive = score below 0.9.

Read-out in experiment [1]: Macrophage colony-stimulating factor (MCSF), CSF1 (gene 1435)
Description: BSK_hDFCGF_MCSF: BioMAP Diversity Plus: hDFCGF Assay for Macrophage colony-stimulating factor (MCSF) Biomarker Activity (AID 2283060). The following applies: primary human foreskin fibroblasts; actives raise or lower the signal. The method, boiled down: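 ELISA read-out of M-CSF in human dermal foreskin fibroblast cultures, 24 h after chemical dosing; gain or loss of signal fitted bidirectionally relative to DMSO baseline.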

Experiment [2] can be described thus: BSK_hDFCGF_SRB: Viability Assessment in the BioMAP Diversity Plus: hDFCGF Assay (AID 2283061).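 Note: cells exposed to compound for 24 h before the read.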 The conditions noted are these: primary human foreskin fibroblasts. The gist of the method: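 Primary human foreskin fibroblasts; 24 h post-dose; fixed 10% TCA, stained 0.1% SRB, A560 read; total protein as overt cytotoxicity measure; curves fit bidirectionally vs DMSO control.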

Read-out in experiment [3]: TIMP metallopeptidase inhibitor 1 (TIMP1), TIMP1 (gene 7076)
Description: BSK_hDFCGF_TIMP1: BioMAP Diversity Plus: hDFCGF Assay for TIMP metallopeptidase inhibitor 1 (TIMP1) Biomarker Activity (AID 2283062). The following applies: primary human foreskin fibroblasts; actives raise or lower the signal. The method, boiled down:
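ELISA readout of TIMP-1 from human dermal foreskin fibroblast cultures 24 h post-dosing. Curves were fitted in both directions against DMSO baseline, with SRB total-protein staining in parallel cultures as a cytotoxicity check.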

Read-out in experiment [4]: Monokine induced gamma interferon (MIG), CXCL9 (gene 4283)
As to the kind of experiment: BSK_hDFCGF_MIG: BioMAP Diversity Plus: hDFCGF Assay for Monokine induced gamma interferon (MIG) Biomarker Activity (AID 2283063). The conditions noted are these: primary human foreskin fibroblasts; actives raise or lower the signal. The gist of the method: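 Fibroblasts (human foreskin, primary) dosed, 24 h, MIG by ELISA; fit bidirectional vs DMSO.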

Read-out in experiment [5]: Vascular cell adhesion molecule 1 (VCAM1), VCAM1 (gene 7412)
As to the kind of experiment: BSK_hDFCGF_VCAM1: BioMAP Diversity Plus: hDFCGF Assay for Vascular cell adhesion molecule 1 (VCAM1) Biomarker Activity (AID 2283065). The following applies: primary human foreskin fibroblasts; actives raise or lower the signal. The method, boiled down:
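ELISA read-out of VCAM-1 on human skin fibroblasts, 24 h post-dose; gain or loss of signal fitted bidirectionally against DMSO baseline.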

Read-out in experiment [6]: Plasminogen activator inhibitor-1 (PAI1), SERPINE1 (gene 5054)
Description: BSK_hDFCGF_PAI1: BioMAP Diversity Plus: hDFCGF Assay for Plasminogen activator inhibitor-1 (PAI1) Biomarker Activity (AID 2283066). The following applies: primary human foreskin fibroblasts; actives raise or lower the signal. The gist of the method: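 Human foreskin fibroblasts in the hDFCGF system were dosed with compound for 24 h; PAI-1 was quantified by ELISA. Bidirectional curve fitting used DMSO as negative control and baseline.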

Read-out in experiment [7]: Intercellular Adhesion Molecule 1 (ICAM1), ICAM1 (gene 3383)
Description: BSK_KF3CT_ICAM1: BioMAP Diversity Plus: KF3CT Assay for Intercellular Adhesion Molecule 1 (ICAM1) Biomarker Activity (AID 2283067). The conditions noted are these: primary human keratinocytes with fibroblasts; actives raise or lower the signal. The method, boiled down:
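ELISA readout of ICAM-1; KF3CT human skin co-culture (keratinocytes + foreskin fibroblasts), 24 h post-dose; gain/loss fit vs DMSO baseline.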

Read-out in experiment [8]: Interferon-gamma inducible Protein 10 (IP10), CXCL10 (gene 3627)
Description: BSK_KF3CT_IP10: BioMAP Diversity Plus: KF3CT Assay for Interferon-gamma inducible Protein 10 (IP10) Biomarker Activity (AID 2283068). The following applies: primary human keratinocytes with fibroblasts; actives raise or lower the signal. The gist of the method:
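In a primary skin co-culture of keratinocytes and fibroblasts, IP-10 is quantified by ELISA at 24 h after dosing. SRB staining of parallel wells monitors overt toxicity. Curves are fitted both directions against DMSO.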

Experiment [9] can be described thus: BSK_KF3CT_SRB: Viability Assessment in the BioMAP Diversity Plus: KF3CT Assay (AID 2283069).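 Note: total protein by sulforhodamine B staining as a cytotoxicity measure; read 24 h after compound addition.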 The following applies: primary human keratinocytes with fibroblasts. The method, boiled down: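 Human keratinocyte and foreskin fibroblast co-culture exposed to chemical for 24 h. Total protein measured in parallel cultures by 0.1% sulforhodamine B staining after 10% TCA fixation, read at 560 nm; bidirectional fit relative to DMSO.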

Read-out in experiment [10]: Interleukin-1 alpha (IL1a), IL1A (gene 3552)
As to the kind of experiment: BSK_KF3CT_IL1a: BioMAP Diversity Plus: KF3CT Assay for Interleukin-1 alpha (IL1a) Biomarker Activity (AID 2283070). The conditions noted are these: primary human keratinocytes with fibroblasts; actives raise or lower the signal. The gist of the method: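 Primary human keratinocyte plus foreskin fibroblast co-culture, dosed and measured at 24 h in 96-well plates. IL-1a level quantified by ELISA; bidirectional fit relative to DMSO.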

Read-out in experiment [11]: TIMP metallopeptidase inhibitor 2 (TIMP2), TIMP2 (gene 7077)
As to the kind of experiment: BSK_KF3CT_TIMP2: BioMAP Diversity Plus: KF3CT Assay for TIMP metallopeptidase inhibitor 2 (TIMP2) Biomarker Activity (AID 2283071). The conditions noted are these: primary human keratinocytes with fibroblasts; actives raise or lower the signal. The method, boiled down: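 Human primary keratinocyte/foreskin fibroblast co-culture dosed with chemical and sampled at 24 h. TIMP-2 levels quantified by ELISA; bidirectional fitting against DMSO negative control as baseline.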

Read-out in experiment [12]: Transforming growth factor beta 1 (TGFb1), TGFB1 (gene 7040)
Description: BSK_KF3CT_TGFb1: BioMAP Diversity Plus: KF3CT Assay for Transforming growth factor beta 1 (TGFb1) Biomarker Activity (AID 2283072). The following applies: primary human keratinocytes with fibroblasts; actives raise or lower the signal. The gist of the method: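 Human keratinocyte plus foreskin fibroblast primary co-culture, dosed with chemical for 24 h. TGF-b1 quantified by ELISA. Activity fitted bidirectionally against DMSO negative control as baseline.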

Read-out in experiment [13]: Matrix Metallopeptidase 9 (MMP9), MMP9 (gene 4318)
Description: BSK_KF3CT_MMP9: BioMAP Diversity Plus: KF3CT Assay for Matrix Metallopeptidase 9 (MMP9) Biomarker Activity (AID 2283074).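 For AC50: MMP9 protein level quantified by ELISA in the co-culture.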 The following applies: primary human keratinocytes with fibroblasts; actives raise or lower the signal. The gist of the method: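 Human keratinocyte and foreskin fibroblast co-culture exposed to chemicals for 24 h; MMP9 biomarker measured by ELISA, bidirectional fitting relative to DMSO; cytotoxicity tracked by SRB total protein staining in parallel cultures.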

Read-out in experiment [14]: CD40, CD40 (gene 958)
Description: BSK_LPS_CD40: BioMAP Diversity Plus: LPS Assay for CD40 Biomarker Activity (AID 2283076). The conditions noted are these: primary human HUVEC with PBMC; actives raise or lower the signal. The method, boiled down: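 ELISA readout of CD40 in HUVEC/PBMC co-culture (BSK_LPS system), 24 h post-dosing; bidirectional curve fit, DMSO baseline; parallel SRB total-protein staining for cytotoxicity.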

Read-out in experiment [15]: E-selectin (Homo sapiens) (UniProt P16581)
Description: BSK_LPS_Eselectin: BioMAP Diversity Plus: LPS Assay for Eselectin Biomarker Activity (AID 2283077). The following applies: primary human HUVEC with PBMC; actives raise or lower the signal. The gist of the method:
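ELISA readout of E-selectin, 24 h post-dose, HUVEC + PBMC co-culture (LPS system). Gain or loss of signal vs DMSO baseline, bidirectional fit.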

Read-out in experiment [16]: Interleukin-8 (IL8), CXCL8 (gene 3576)
Description: BSK_LPS_IL8: BioMAP Diversity Plus: LPS Assay for Interleukin-8 (IL8) Biomarker Activity (AID 2283078). The conditions noted are these: primary human HUVEC with PBMC; actives raise or lower the signal. The gist of the method:
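HUVEC + PBMC co-culture, LPS-activated; test chemicals dosed, IL-8 read by ELISA at 24 h. Bidirectional curve fit vs DMSO baseline (gain or loss of signal).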

Experiment [17] can be described thus: BSK_LPS_SRB: Viability Assessment in the BioMAP Diversity Plus: LPS Assay (AID 2283079).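 Note: total protein by sulforhodamine B absorbance as a cytotoxicity measure; measured one day after compound addition; fitted in both directions against DMSO so loss or gain of signal counts.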 The following applies: primary human HUVEC with PBMC. The gist of the method:
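HUVEC + PBMC co-culture, LPS-stimulated; compound 24 h. 10% TCA fix, 0.1% SRB stain, A560. Bidirectional fit vs DMSO.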

Read-out in experiment [18]: C-C motif chemokine 2 (Homo sapiens) (UniProt P13500)
As to the kind of experiment: BSK_KF3CT_MCP1: BioMAP Diversity Plus: KF3CT Assay for Monocyte Chemoattractant Protein 1 (MCP1/CCL2) Biomarker Activity (AID 2283073). The conditions noted are these: primary human keratinocytes with fibroblasts; actives raise or lower the signal. The method, boiled down:
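KF3CT skin co-culture (keratinocytes/foreskin fibroblasts), 24 h post-dose; MCP-1 by ELISA; gain/loss of signal fit bidirectionally vs DMSO baseline.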

Read-out in experiment [19]: urokinase plasminogen activator (uPA), PLAU (gene 5328)
As to the kind of experiment: BSK_KF3CT_uPA: BioMAP Diversity Plus: KF3CT Assay for urokinase plasminogen activator (uPA) Biomarker Activity (AID 2283075). The following applies: primary human keratinocytes with fibroblasts; actives raise or lower the signal. The gist of the method:
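Primary human keratinocyte/foreskin fibroblast co-culture exposed to chemical; uPA measured by ELISA at 24 h. Bidirectional fit versus DMSO, with parallel SRB total-protein staining for cytotoxicity.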

Chain of E-selectin (Homo sapiens) (P16581 whole entry, looked up): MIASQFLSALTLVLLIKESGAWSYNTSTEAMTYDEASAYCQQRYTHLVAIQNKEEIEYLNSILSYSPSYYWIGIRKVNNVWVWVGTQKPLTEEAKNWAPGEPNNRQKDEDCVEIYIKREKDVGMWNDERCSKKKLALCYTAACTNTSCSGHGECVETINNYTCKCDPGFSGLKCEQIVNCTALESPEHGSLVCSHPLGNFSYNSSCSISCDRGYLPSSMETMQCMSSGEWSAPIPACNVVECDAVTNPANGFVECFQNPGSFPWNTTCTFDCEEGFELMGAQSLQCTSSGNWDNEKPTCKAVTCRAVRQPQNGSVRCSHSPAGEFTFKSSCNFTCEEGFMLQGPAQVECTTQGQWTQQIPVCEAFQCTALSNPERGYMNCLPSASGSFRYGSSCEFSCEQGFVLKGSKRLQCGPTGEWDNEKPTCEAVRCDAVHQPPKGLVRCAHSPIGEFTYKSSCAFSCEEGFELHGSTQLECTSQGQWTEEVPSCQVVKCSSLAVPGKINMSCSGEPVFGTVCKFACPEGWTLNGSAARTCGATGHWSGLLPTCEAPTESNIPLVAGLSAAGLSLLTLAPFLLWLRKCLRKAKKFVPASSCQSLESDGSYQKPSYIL

For `Cc1cccc(N)c1`, the outcome in experiment [1], in [2], in [3], in [4], in [5] and in experiment [6] was inactive. Moreover, the outcome in [7], in [8], in [9], in experiment [10], in experiment [11] and in experiment [12] was inactive. Besides, the result in experiment [13], in experiment [14], in [15], in experiment [16] and in experiment [17] was inactive.
Turning to `N#Cc1cc([N+](=O)[O-])ccc1N`, the outcome in experiment [1], in experiment [2], in experiment [3], in experiment [4], in experiment [6] and in experiment [7] was inactive. Besides, the result in experiment [8], in experiment [9], in experiment [10], in experiment [11], in [12] and in [18] was inactive. The outcome in experiment [13], in experiment [14], in experiment [15], in experiment [16] and in experiment [17] was inactive.
For orientation: AC50 means the midpoint of the concentration-response curve, whichever way the signal moves. Consider `OCC(F)(F)OC(F)(F)C(F)(F)OC(F)(F)C(F)(F)OC(F)(F)F`, for which the outcome in [1], in experiment [2], in experiment [3], in experiment [6], in [14] and in experiment [15] was inactive. Also, in experiment [17], the outcome was inactive. Also, the AC50 in experiment [4] was 16 µM (active) and 14.7 µM (active); in [7], 48.3 µM (active) and 46.3 µM (active); in experiment [8], 53.8 µM (active) and 53.2 µM (active); in experiment [9], 48.3 µM (active) and 48.1 µM (active); in experiment [10] it was 41.4 µM (active) and 44.4 µM (active); in experiment [11], 51.7 µM (active) and 45 µM (active). The AC50 in experiment [18] is 49.3 µM (active) and 22.2 µM (active); in experiment [13], 54.1 µM (active) and 51.6 µM (active); in experiment [19] it was 45.7 µM (active) and 45.1 µM (active); in experiment [14], 41 µM (active); in [16] it was 47.4 µM (active) and 51.8 µM (active).
As to `CCOP(=S)(Oc1ccc([N+](=O)[O-])cc1)c1ccccc1` (stereo not given), the AC50 in [1] is 7.24 µM (active); in [6], 3.35 µM (active). Also, the result in experiment [2], in experiment [3], in experiment [4], in experiment [7], in experiment [8] and in experiment [9] was inactive. Also, the outcome in experiment [10], in experiment [11], in experiment [12], in [18], in experiment [13] and in [19] was inactive. The outcome in experiment [14], in experiment [15], in experiment [16] and in [17] was inactive.
